# TROY NFkB inh: inhibitors of TROY-driven NF-kB signaling, primary screen, Q293 LMP1-TROYcd cells, NF-kB luciferase, uHTS; Q293 LMP1-TROYcd NF-kB luciferase reporter, 4 h; inhibition, % at 10 µM; 0.98% of 360,000 active;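 active = compounds whose plate-normalised and pattern-corrected inhibition of the luciferase reporter signal at the single screening dose is 50% or more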
# LGR2 antag: inhibitors of bursicon-induced LGR2 CRE-luciferase signal, primary screen, cell-based, HEK293, CRE-luciferase reporter, bursicon stimulation. inhibition, % at 9.99 µM. bursicon-stimulated, 4 h. Drosophila bursicon receptor LGR2 (rickets). 0.35% of 380,000 active;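 active = drop in luminescence signal, shown as inhibition above about 50% in the replicate tests, limit read from the data, passing the limit was not always enough; inconclusive = probably only some replicates passing the limit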;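 note: agonist challenge used bursicon conditioned medium at about half maximal strength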
# EBV LMP1 NFkB: EBV LMP1-driven NF-kappaB luciferase reporter inhibitors, primary screen, cell-based, luminescence, single point | LMP1-induced NF-kappaB luciferase reporter cells | inhibition, % at 12.5 µM | 0.69% of 350,000 active; in the data active = inhibition above about 41%; inconclusive = no clear call, values can overlap the other calls;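 note: 0% = neutral control wells and 100% = reference inhibitor control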
# HSF1 inh: HSF1 inhibitors in luciferase reporter cells, primary screen, cell-based, NIH3T3, luminescence; NIH3T3-HGL HSE-luciferase, MG132-induced, luminescence 8 h; stronger effect = lower value; activity change, negative = inhibition, % at 7.5 µM (by protocol); 0.77% of 300,000 active;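 active = more than half of replicate wells show activity change below -50%, luminescence cut by over half; inconclusive = some wells, but at most half, below -50%; inactive = no replicate well below -50%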;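 note: luciferase reports HSF-1 transcriptional activity via heat shock element; 0% = median of DMSO wells and -100% = zero luminescence signal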
# HSF1 activator: HSF-1 activators, primary screen, NIH3T3-HGL cells, MG132 stress, luminescence, single point; 1.7% of 300,000 active; NIH3T3-HGL HSF-1 luciferase reporter, 8 h; 100% = twice DMSO control signal; activation, % at 9 µM;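 active = mean replicate activation of at least 50% with a set share of replicates each reaching 50%; inconclusive = only one of those two conditions met; inactive = mean below 50% and too few replicates reaching it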;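 note: 0% = median of the neutral control wells and 100% = twice that signal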
# TWEAK-Fn14 inh: inhibitors of TWEAK-Fn14 signaling, primary screen, luciferase reporter cells, uHTS; TWEAK-stimulated Fn14 reporter cells, luciferase luminescence, 8 h; inhibition, % at 10 µM; 2% of 360,000 active; in the data active = inhibition above about 50%
# An asterisk follows results filed as active; ? = inconclusive; nt = no result shown. Sampled rows, rich in hits. Any-hit rate of the full collection: about 3.6%.
SMILES,TROY NFkB inh,LGR2 antag,EBV LMP1 NFkB,HSF1 inh,HSF1 activator,TWEAK-Fn14 inh
CCOC(=O)c1sc2nc3c(cc2c1N)COC(C(C)C)C3 (stereo unspecified),66*,nt,-7,-60*,-69,85*
NC(=O)c1ccc(C(F)(F)F)n(Cc2cccc(Cl)c2)c1=O,2,18,-13,25,64*,7
O=C(O)CSc1c(-c2ccccc2)[nH]c2ccccc12,-5,-7,2,34,70*,7
CCOC(=O)N1CCC(NC(=O)c2cc3cc4cc(OC)ccc4nc3o2)CC1,-6,nt,1,2,1,7
CC(=O)[C@]1(O)Cc2c(O)c3c(c(O)c2[C@@H](O[C@H]2C[C@H](N)[C@H](O)[C@H](C)O2)C1)C(=O)c1ccccc1C3=O,nt,nt,nt,-79*,-79,nt
Cc1ccc2nc(NC(=O)C3CCN(S(=O)(=O)c4cccs4)CC3)sc2c1,40,34,9,-8,14,80*
CC1C(=O)NN=C1C(=O)N/N=C\C(Br)=C\c1ccccc1 (stereo unspecified),-43,-19,10,153,213*,-24
CO[C@H]1CN(C)C(=O)c2ccc(NC(=O)Nc3ccccc3)cc2OC[C@H](C)N(C(C)=O)C[C@@H]1C,nt,12,nt,nt,nt,nt
Cn1c(=O)c2c(nc(N3CCc4ccccc4C3)n2Cc2ccccc2F)n(C)c1=O,47,nt,13,-6,-1,61*
N#C[C@@H]1[C@H](c2ccc(C#Cc3ccc(F)cc3)cc2)[C@@H](CO)N1C(=O)Nc1ccc(F)cc1,nt,59*,nt,nt,nt,nt
CC(C)C#Cc1cnc2c(c1)C(=O)N([C@@H](C)CO)C[C@@H](C)[C@@H](CN(C)C(=O)c1cccnc1)O2,nt,4,nt,nt,nt,nt
CC(C)[C@@H](C)NC(=O)N(C)C[C@@H]1OCc2ccccc2-c2c(n(C)c3ccccc23)C(=O)N([C@@H](C)CO)C[C@@H]1C,nt,14,nt,nt,nt,nt
CN1/C(=C\C=O)C(C)(C)c2ccccc21,-9,-5,3,-2,-3,6
CCC(=O)N1CCCCN2[C@H](C1)[C@H](c1ccc(C#Cc3ccccc3F)cc1)[C@@H]2CO,nt,12,nt,nt,nt,nt
COc1ccc(C(=O)Nc2ccc(N3CCN(C(=O)c4ccccc4C)CC3)cc2)cc1,24,38,51*,-35,-32,3
CC(C)CCN=CC1=C(O)CC(c2ccccc2)CC1=O (stereo unspecified),-18,-10,0,28,67*,-14
COC(=O)c1[nH]c2ccccc2c1NC(=O)CN1CCN(C(=O)c2ccco2)CC1,nt,nt,1,-6,17,87*
Cn1c(=O)c([N+](=O)[O-])c(Cl)c2ccccc21,23,-8,14,-73*,-74,-21
COc1ccc(-c2[nH]ncc2CN2CCC(c3ccncc3)CC2)cc1F,0,-1,-7,6,-14,-6
O=C(/C=C/c1c(F)cccc1Cl)Nc1nc2ccccc2[nH]1,-61,nt,-2,18,63*,-61
O=C(Nc1cccc(Cl)c1)C1CCCN(S(=O)(=O)c2ccc(F)cc2)C1 (stereo unspecified),13,nt,-8,44,89*,17
CCOc1ccc(CNC(=O)c2ccc3c(c2)N(CC)CCS3)cc1,-1,-7,-6,34,55*,-4
COc1ccc2c3c(n(C)c2c1)[C@@H](CO)N(C(=O)Cc1ccccn1)CC31CCN(Cc2ccccn2)CC1,nt,8,nt,nt,nt,nt
COc1ccc(NC(=O)c2cccc(Oc3ccc([N+](=O)[O-])cc3Cl)c2)cc1,24,8,11,2,0,59*
O=C(Nc1cccc(S(=O)(=O)N2CCCCCC2)c1)c1cc(=O)c2ccccc2o1,20,23,5,-7,14,63*
SMILES,TROY NFkB inh,LGR2 antag,EBV LMP1 NFkB,HSF1 inh,HSF1 activator,TWEAK-Fn14 inh
CC(=O)N1CCc2cc(S(=O)(=O)NC(Cc3ccccc3)C(=O)NC3CCCCCC3)ccc21 (stereo unspecified),12,11,8,15,54*,-3
CCC(=O)Nc1cccc(-c2csc(-c3ccccc3)n2)c1,-20,nt,-4,21,40,-12
COc1ccc([C@H]2N[C@]3(CCCN(Cc4ccco4)C3=O)[C@H]3C(=O)N(Cc4ccccc4)C(=O)[C@@H]23)cc1,2,-2,46*,nt,nt,-7
N=c1c2c(ncn1Cc1ccco1)Oc1cc(O)ccc1C2c1ccccc1 (stereo unspecified),21,3,-2,3,-6,0
Cc1nn(-c2ccccc2)nc1C(=O)Nc1nnc(C(F)(F)F)s1,52*,9,10,-16,-19,11
O=C(Nc1ccc(F)cc1F)c1ccc2c(c1)OCCO2,-4,-9,5,18,25,4
O=C(CN1C(=O)NC2(CCCC2)C1=O)NCCN1C(=O)S/C(=C\c2ccccc2F)C1=O,-2,-6,-11,14,55*,-7
COc1ccc(C(=O)O/N=C(\N)c2ccccc2Cl)cc1OC,-64,-89,-6,14,9,-2
COc1ccc2[nH]c3nc(SC(C)C)nnc3c2c1,54*,nt,13,3,33,92*
COc1ccc(C(C)NC(=O)Cc2ccc(Br)cc2)cc1 (stereo unspecified),5,-5,-1,22,61*,-4
CCCNC(=O)Nc1ccc2c(c1)C(=O)N(C)C[C@H](OC)[C@@H](C)CN(CCC(F)(F)F)[C@@H](C)CO2,nt,6,nt,nt,nt,nt
NC1=NC(=O)/C(=C/c2cn(Cc3ccccc3)c3ccccc23)S1,-47,-17,-5,12,60*,7
COc1ccccc1NC(=O)N[C@H]1CC[C@@H](CC(=O)N[C@H](C)c2ccccc2)O[C@H]1CO,nt,2,nt,nt,nt,nt
Cc1ccc(NC(=O)C2CCN(S(=O)(=O)c3c(C)noc3/C=C/c3ccco3)CC2)nc1,19,8,11,-2,14,32
Cc1cc(/C=N/Nc2nc(N)ncc2[N+](=O)[O-])c(C)n1-c1cccc(C(F)(F)F)c1,nt,nt,nt,-2,-4,nt
Fc1ccc(/C=C2\CCCC3=C2Nc2ncnn2C3c2ccc(F)cc2)cc1 (stereo unspecified),-50,nt,1,66,98*,35
Cc1nc(-c2ccc(S(=O)(=O)N3CCN(c4ccccc4)CC3)cc2)co1,0,-8,2,5,5,-5
C[C@@H]1CN([C@H](C)CO)C(=O)c2cc(NC(=O)NC3CCCCC3)ccc2O[C@@H](C)CCCCO[C@@H]1CN(C)S(=O)(=O)c1cccs1,nt,-12,nt,nt,nt,nt
CC(C)C#Cc1ccc2c(c1)O[C@H](CN(C)S(=O)(=O)c1cn(C)cn1)[C@@H](C)CN([C@H](C)CO)S2(=O)=O,nt,-10,nt,nt,nt,nt
CCOC(=O)N1CCN(C(=O)c2ccc(NS(C)(=O)=O)cc2)CC1,-2,5,0,-1,-13,17
COc1ccc2c3c([nH]c2c1)[C@@H](CO)N(S(=O)(=O)c1cn(C)cn1)CC31CN(CC2CCOCC2)C1,nt,-2,nt,nt,nt,nt

# Screens (PubChem)
